From PubChem BioAssay AID1159580 (chemical genetic matrix, 2015)
“And” between values parts separate entries of the source, which are not always exact repeats. Identical values can stand only once. In all, about 5,500 compounds went through this assay and about 2,000 (36%) were called active. Another 18% or so got no clear call; they are omitted. Rule as the data show it: active = normalized growth mostly below about 0.91 (no sharp cut-off); inconclusive = no clear call, values can overlap the other calls; inactive = mostly above about 0.92. The list shows a part of the results.

Assay: chemical genetic growth profiling, strain panel (AID 1159580);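 also: tested at 20 µM; growth read once vehicle control cultures reached saturation at 30 °C; 1 = growth at the plate median or of vehicle wells; lower values mean less growth of the strain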
Conditions: S. cerevisiae deletion strains, growth OD

Measured: normalized growth

CN[C@@H]1[C@@H](O[C@H]2O[C@H](CO)[C@@H](N)[C@H](O)[C@H]2O)O[C@H]2C[C@@H](N)[C@H](O[C@H]3[C@H](O)[C@@H](O)[C@H](N)C[C@@H]3N)O[C@@H]2[C@@H]1O
active: locus YDR137W, strain rgp1, hits give low values 0.702
inactive: locus YAL013W, strain DEP1, hits give low values 1.01 | locus YAL021C, strain ccr4, hits give low values 1.01 | locus YAL026C, strain drs2, hits give low values 0.995 | locus YAL030W, strain snc1, hits give low values 1.01 | locus YBL061C, strain skt5, hits give low values 1 | locus YBR009C, strain hhf1, hits give low values 1.01 | locus YBR021W, strain FUR4, hits give low values 1.01 | locus YBR023C, strain chs3, hits give low values 1.01 | locus YBR171W, strain sec66, hits give low values 1.01 | locus YBR229C, strain ROT2, hits give low values 1.02 | locus YBR231C, strain swc5, hits give low values 1.02 | locus YBR279W, strain paf1, hits give low values 1 | locus YCL011C, strain gbp2, hits give low values 1.01 | locus YCL016C, strain dcc1, hits give low values 0.994 | locus YCL029C, strain bik1, hits give low values 1.01 | locus YCL069W, strain vba3, hits give low values 1.02 | locus YCR088W, strain abp1, hits give low values 1.01 | locus YDL005C, strain med2, hits give low values 0.995 | locus YDL035C, strain GPR1, hits give low values 1.03 | locus YDL074C, strain BRE1, hits give low values 0.984 | locus YDL101C, strain DUN1, hits give low values 1 | locus YDL134C, strain PPH21, hits give low values 0.999 | locus YDL185W, strain tfp1, hits give low values 0.992 | locus YDL192W, strain arf1, hits give low values 1.01 | locus YDR001C, strain nth1, hits give low values 1.01 | locus YDR069C, strain doa4, hits give low values 1.03 | locus YDR101C, strain arx1, hits give low values 1.01 | locus YDR150W, strain NUM1, hits give low values 1.01 | locus YDR159W, strain sac3, hits give low values 1.02 | locus YDR162C, strain NBP2, hits give low values 1 | locus YDR195W, strain ref2 1.01 | locus YDR297W, strain sur2, hits give low values 1.01 | locus YDR318W, strain mcm21, hits give low values 1.03 | locus YDR334W, strain swr1, hits give low values 0.993 | locus YDR335W, strain msn5, hits give low values 1.01 | locus YDR388W, hits give low values 1.02 | locus YDR392W, strain spt3, hits give low values 0.921 | locus YDR502C, strain sam2, hits give low values 0.982 | locus YEL003W, strain gim4, hits give low values 1 | locus YEL037C, strain rad23, hits give low values 1 | locus YEL061C, strain CIN8 (second series), hits give low values 0.999 | locus YEL061C, strain CIN8, hits give low values 1.01 | locus YER015W, strain faa2, hits give low values 1.02 | locus YER016W, strain bim1, hits give low values 1.01 | locus YER110C, hits give low values 1.01 | locus YER111C, strain swi4, hits give low values 1.01 | locus YER155C, strain BEM2 (second series), hits give low values 0.936 | locus YER155C, strain BEM2, hits give low values 1.01 | locus YER167W, strain BCK2, hits give low values 1.03 | locus YFR010W, strain ubp6, hits give low values 1.02 | locus YGL078C, strain dbp3, hits give low values 1 | locus YGL086W, strain mad1, hits give low values 1.01 | locus YGL167C, strain pmr1, hits give low values 1.01 | locus YGL173C, strain kem1, hits give low values 1.01 | locus YGL227W, strain vid30, hits give low values 0.998 | locus YGL240W, strain doc1, hits give low values 1.01 | locus YGL248W, strain PDE1, hits give low values 1 | locus YGL253W, strain hxk2, hits give low values 1 | locus YGR078C, strain PAC10, hits give low values 0.99 | locus YGR135W, strain pre9, hits give low values 0.978 | locus YGR229C, strain SMI1, hits give low values 1.01 | locus YGR252W, strain gcn5, hits give low values 0.989 | locus YHR013C, strain ard1, hits give low values 1.07 | locus YHR027C, strain rpn1, hits give low values 1 | locus YHR030C, strain SLT2, hits give low values 1.01 and 0.961 | locus YHR079C, strain IRE1 (second series), hits give low values 0.998 | locus YHR079C, strain IRE1, hits give low values 0.962 | locus YHR094C, strain hxt1, hits give low values 1.01 | locus YHR129C, strain ARP1, hits give low values 1.01 | locus YHR142W, strain chs7, hits give low values 0.977 | locus YHR200W, strain rpn10, hits give low values 1 | locus YIL066C, strain RNR3, hits give low values 1.01 | locus YIL073C, strain SPO22, hits give low values 1.04 | locus YIL125W, strain kgd1, hits give low values 1 | locus YIR030C, strain dcg1, hits give low values 1 | locus YJL092W, strain hpr5, hits give low values 1.01 | locus YJL095W, strain BCK1 (second series), hits give low values 1.01 | locus YJL095W, strain BCK1, hits give low values 0.987 and 0.964 | locus YJL115W, strain asf1, hits give low values 0.991 | locus YJL129C, strain trk1, hits give low values 1.01 | locus YJL134W, strain LCB3, hits give low values 1.01 | locus YJL154C, strain vps35, hits give low values 1.01 | locus YJL164C, strain tpk1, hits give low values 0.975 | locus YJL166W, strain qcr8, hits give low values 1.03 | locus YJL168C, strain set2, hits give low values 1 | locus YJL187C, strain SWE1 (second series), hits give low values 0.995 | locus YJL187C, strain SWE1, hits give low values 1.01 | locus YJR043C, strain POL32, hits give low values 1.03 | locus YJR066W, strain TOR1, hits give low values 0.911 | locus YJR075W, strain HOC1, hits give low values 0.977
